Experimental data from PubChem BioAssay AID1022 (Emory University Molecular Libraries Screening Center, 2008).
Among all 220,000 compounds or so, about 3,300 (1.5%) were called active. Only a selection was taken, and actives are over-represented in it overall. Values without a mark were called inactive.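 How the source made its calls: active means compounds that cut the protein-peptide binding signal by more than 50% relative to plate controls in a single-dose test; inactive means the rest.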

target: Induced myeloid leukemia cell differentiation protein Mcl-1 (Homo sapiens) (UniProt Q07820); assay: Mcl-1/Noxa binding inhibitors, primary screen, biochemical, TR-FRET, 1536-well (AID 1022); settings: TR-FRET Mcl-1/Noxa peptide binding, 2 h; at 21.7 µM; active compounds read high;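 further: His-tagged Mcl-1 with rhodamine Noxa BH3 peptide and terbium anti-His antibody; 0% = Mcl-1 plus Noxa peptide wells and 100% = peptide-only wells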
Sequence (Q07820 whole entry, looked up): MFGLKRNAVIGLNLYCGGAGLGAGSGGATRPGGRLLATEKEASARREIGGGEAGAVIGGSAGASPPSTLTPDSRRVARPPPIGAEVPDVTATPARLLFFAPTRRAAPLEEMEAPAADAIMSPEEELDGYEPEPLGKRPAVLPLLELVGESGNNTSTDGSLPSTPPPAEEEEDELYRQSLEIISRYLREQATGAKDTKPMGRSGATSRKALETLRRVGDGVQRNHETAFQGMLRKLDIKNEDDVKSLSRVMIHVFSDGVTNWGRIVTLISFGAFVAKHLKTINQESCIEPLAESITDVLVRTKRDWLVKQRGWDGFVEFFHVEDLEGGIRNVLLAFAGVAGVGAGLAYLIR

In order of falling inhibition:
1. O=C(COC(=O)CCC(=O)c1cccs1)NCc1ccco1  41%
2. NC(=O)c1c(NC(=O)CSc2nc(N)cc(=O)[nH]2)sc2c1CCCC2  39.5%
3. O=C(Nc1ccc(S(=O)(=O)Nc2nccs2)cc1)c1cc(=O)[nH]c2ccccc12  38.3%
4. FC(F)(F)c1nc(-c2ccccc2)ncc1-c1nnnn1-c1ccccc1  35.2%
5. CC(C)Cc1nnc(NC(=O)CCC(=O)Nc2ccc3cn[nH]c3c2)s1  32.1%
6. O=C(NCCc1c[nH]c2ccc(Cl)cc12)c1ccc([N+](=O)[O-])cc1  27.8%
7. Cc1nn(Cc2ccc(Cl)cc2)c(Cl)c1/C=N/NC(=O)c1cccnc1  27.5%
8. O=C(O)C1CCN(c2ccc([N+](=O)[O-])cc2[N+](=O)[O-])CC1  23.9%
9. COc1ccc(OC)c(C(c2nnnn2C(C)(C)C)N2CCc3ccccc3C2)c1 (stereo unspecified)  23.3%
10. CCN(CC)CCN(C(=O)c1cccc([N+](=O)[O-])c1)c1nc2ccc(OC)cc2s1  19.8%
11. Cc1ccc(-c2cc(C(=O)N/N=C/C=C/c3ccco3)c3ccccc3n2)cc1C  19.7%
12. CCN(CC)c1ccc(NC(=O)C2CCC(CNc3c(N4CCCC4)c(=O)c3=O)CC2)c(C)c1 (stereo unspecified)  19.7%
13. O=C(CCn1nnc2ccccc2c1=O)N[C@@H](Cc1c[nH]c2ccccc12)C(=O)O  18.9%
14. COc1ccc(-c2nc(CS(=O)CC(=O)N3CCc4ccccc4C3)c(C)o2)cc1 (stereo unspecified)  18.7%
15. Cc1ccc(OCC(=O)Nc2nnc(-c3ccco3)s2)cc1  17.5%
16. CC1=C/C(=N\S(=O)(=O)c2ccccc2)C(C(C)C)=CC1=O  17%
17. COc1ccc(OCCC(=O)c2ccc(OC)cc2)cc1  16.6%
18. O=C(O)CC12CC3CC(C1)CC(n1ncc(NCc4ccc(F)cc4)c(Cl)c1=O)(C3)C2  16.2%
19. CCOc1ccc(N=C2SC(C(=O)O)CC(=O)N2C)cc1 (stereo unspecified)  16.1%
20. CC(/C=N/NC(=O)c1ccncc1)=C\c1ccco1  16.1%
21. COc1ccc(NC(=O)CSc2ncnc3[nH]ncc23)cc1  16.1%
22. O=C(Nc1ccc(S(=O)(=O)N2CCOCC2)cc1)c1ccc2ncsc2c1  15.9%
23. Cc1ccc(/C=N/NC(=O)CN2CCN(Cc3ccccc3)CC2)s1  14.9%
24. O=C(N/N=C/c1ccc([N+](=O)[O-])cc1)c1c[nH]c2ccccc12  14.4%
25. O=C(Cn1nnc(N2CCCCC2)n1)c1ccc(Cl)c(Cl)c1  13.1%
26. COc1cc(C(CCN2CCN(c3ccccc3)CC2)c2c(OC)cc(OC)c3ccc(=O)oc23)cc(OC)c1OC (stereo unspecified)  12.8%
27. NC1=NC(=O)S/C1=C\c1ccc(O)cc1  12.7%
28. Cc1c([N+](=O)[O-])c(N)nn1C  12.1%
29. COc1ccc(N2CCN(c3ccc([N+](=O)[O-])cc3Cl)CC2)cc1  11.9%
30. Cc1ccc(-c2cc(C(=O)NN)n[nH]2)o1  11.3%
31. CCOC(=O)CN(C)S(=O)(=O)c1ccc(-c2cc(C(=O)OC)sc2C(F)(F)F)cc1  11.3%
32. COc1ccc(NC(=S)N2CCc3cc(OC)c(OC)cc3C2)cc1  11.1%
33. CCOC(=O)C1(S(=O)(=O)c2ccccc2)CCN(Cc2ccccc2)CC1  10.4%
34. Cc1ccc(-c2cc(C(=O)Nc3nn[nH]n3)c3ccccc3n2)c(C)c1  10.4%
35. Cc1ccc(-c2nc(CS(=O)CC(=O)NC3CCCC3)c(C)o2)cc1 (stereo unspecified)  10%
36. Cc1nc2ccccc2cc1C(=O)N/N=C/c1ccc([N+](=O)[O-])cc1  9.39%
37. C=CCNC(=S)N/N=C/c1ccc(C)s1  7.32%
38. Cc1ccc(C)c(SCc2nc3sc(C(=O)O)c(C)c3c(=O)[nH]2)c1  7.18%
39. CNc1nnc(-c2ccco2)s1  6.49%
40. Cc1ccccc1Cn1c2ccccc2c2cnn(CC(=O)NCc3ccco3)c(=O)c21  6.08%
41. Cc1nn(Cc2ccc(Cl)cc2)c(Cl)c1/C=N/NC(=O)CNc1ccccc1F  5.98%
42. Cc1nc2cc3c(cc2s1)OCO3  4.53%
43. Cc1ccc(NC(=O)COC(=O)CCc2nc3ccccc3n2-c2ccccc2)c(C)c1  4.37%
44. O=c1c(/C=N/O)coc2ccc(Cl)cc12  4.15%
45. CC(C)Cc1ccc(C(C)C(=N)N)cc1 (stereo unspecified)  4.15%
46. Cc1nnc2sc(-c3ccco3)nn12  3.91%
47. O=c1c(-c2ccccc2)coc2cc(O)ccc12  3.79%
48. FC(F)(F)c1nnc2sc(-c3ccco3)nn12  2.95%
49. O=C(CC12CC3CC(CC(C3)C1)C2)NCc1ccco1  2.69%
50. C=CCNC(=S)N1CCc2[nH]c3ccccc3c2C1  2.21%
51. CCc1ccccc1N1C(=O)C2C3CC(=O)C(c4ccccc43)C2C1=O (stereo unspecified)  1.91%
52. COCCn1c(SCC(=O)Nc2cc(OC)ccc2OC)nc2c(c1=O)SC(C)C2 (stereo unspecified)  1.76%
53. CC(C)(C)c1ccc(NC(=O)COC(=O)CCc2nc3ccccc3c(=O)[nH]2)cc1  0.96%
54. CC(C)(C)c1ccc(CCC2OCC(CN3CCOCC3)O2)cc1 (stereo unspecified)  -0.05%
55. O=C(NCC(c1cccs1)N1CCOCC1)c1cc(-c2ccccn2)nc2ccccc12 (stereo unspecified)  -1.37%
56. C/C(=N/NC(=O)c1ccn(C)n1)c1ccncc1  -1.7%
57. COC(=O)c1cc(N2CCNCC2)nc2ccccc12  -2.31%
58. CN1CCc2ccccc2C1Cc1ccccc1NC(=O)c1sc2ccccc2c1Cl (stereo unspecified)  -2.87%
59. CCOC(=O)c1sc2nc(CSc3ccccc3)[nH]c(=O)c2c1C  -3.55%
60. CC(=O)Nc1ccc(CC#N)cc1  -4.22%
61. O=C(Nc1ccccc1C(F)(F)F)N1CCCC1c1cccnc1 (stereo unspecified)  -4.25%
62. CCOc1ccc2[nH]c(=O)c(C(c3nnnn3CCOC)N3CCOCC3)cc2c1 (stereo unspecified)  -4.39%
63. COCCn1c(SCC(=O)c2[nH]c(C)c(C(C)=O)c2C)nc2ccccc2c1=O  -5.29%
64. Cc1c(NC(=O)c2cc(-c3ccc(Cl)s3)nc3ccccc23)c(=O)n(-c2ccccc2)n1C  -5.37%
65. CSc1sc(C(=O)NC(=O)NCc2cccnc2)c(C)c1-c1ccon1  -5.48%
66. COc1ccc(/C=N/n2nnnc2N)cc1OC  -6.77%
67. CCCCNC(=O)OCCSCCS(=O)(=O)c1ccc(Cl)cc1  -6.78%
68. O=S(=O)(c1ccc(F)cc1)N1CC=C(c2ccccc2)CC1  -8.68%
69. Cc1cc(NCc2cccnc2)no1  -9.18%
70. C=CC(COCc1ccccc1)N(Cc1ccccc1)S(=O)(=O)c1ccccc1Br (stereo unspecified)  -9.99%
71. CNC1(c2nnnn2-c2c(C)cccc2C)CCOC(C)(C)C1 (stereo unspecified)  -14.2%
72. O=C(NCc1ccccc1Cl)NC(=O)c1csc([N+](=O)[O-])c1  -17.3%
73. Cc1ccc(N2C(=O)CC(Nc3cccc4ccccc34)C2=O)cc1 (stereo unspecified)  -23%
74. CCC(CC)C(=O)Nc1ccc(S(=O)(=O)Nc2nccs2)cc1  -30.3%
75. Fc1cc(F)c2nc(Nc3nc4c(F)cccc4s3)sc2c1  -45.8%
76. Oc1ccc2ccccc2c1N=Nc1nccs1  -81.5%

In the case of `CCn1nc(C)c(/C=N/NC(=O)Cc2ccc(Cl)cc2)c1C`, the inhibition is reported as 91.8% (active).
For `O=C1/C(=C/c2coc3ccc(O)cc3c2=O)SC(=S)N1c1ccccc1`, the inhibition was 56.9% (active).
For `CC1=C/C(=N\OS(=O)(=O)c2ccccc2)C=CC1=O`, the inhibition was 61.2% (active).
In the case of `O=C(Nc1ccc(S(=O)(=O)Nc2nccs2)cc1)c1cc(-c2ccncc2)nc2ccccc12`, the inhibition is reported as 89.7% (active).
In the case of `NC(=O)c1c(Nc2nc3c(F)cccc3s2)sc2c1CCCC2`, the inhibition is reported as 94.4% (active).
With `CCN(CC)CCN(C(=O)c1ccc(N2C(=O)CCC2=O)cc1)c1nc2cc3c(cc2s1)OCO3` the inhibition was 59.3% (active).
With `CCN(c1ccc(NC(=O)COC(=O)CCc2nc3ccccc3n2-c2ccccc2)cc1)C(C)C` the inhibition was 79.3% (active).
`CC1=C(C)CC2C(=O)N(c3cccc4ccccc34)C(=O)C2C1` (stereo unspecified) was tested, and the inhibition was 53.5% (active).
In the case of `COCCn1nnnc1C(c1cc2ccc(OC)cc2[nH]c1=O)N1CCc2ccccc2C1` (stereo unspecified), the inhibition is reported as 58.9% (active).
`CSc1nnc(SCc2nc3sc(C(=O)O)c(C)c3c(=O)[nH]2)s1` was tested, and the inhibition was 70.6% (active).
In the case of `CCOc1ccc(N=C2NC(=O)S/C2=C\c2ccc(O)cc2)cc1`, the inhibition is reported as 98.8% (active).
`O=C(COC(=O)C12CC3CC(CC(C3)C1)C2)NCc1ccco1` was tested, and the inhibition was 54.8% (active).
With `CC(/C=N/NC(=O)c1cc(-c2ccc3ccccc3c2)n[nH]1)=C\c1ccco1` the inhibition was 78.8% (active).
For `O=[N+]([O-])c1ccc(N2CCN(c3ccc(O)cc3)CC2)c(Cl)c1`, the inhibition was 65.2% (active).
In the case of `O=C(N/N=C/c1ccc(Cl)cc1)c1nc2ccc([N+](=O)[O-])cc2c(=O)[nH]1`, the inhibition is reported as 71.4% (active).
For `Fc1ccc(-c2ccc(-c3nn4c(-c5ccco5)nnc4s3)o2)cc1`, the inhibition was 71% (active).
With `COc1ccc(OCC(=O)Nc2nnc(-c3ccco3)s2)cc1` the inhibition was 87.4% (active).
`Cc1ccc(-c2nc(CS(=O)CC(=O)N3CCN(c4ncccn4)CC3)c(C)o2)cc1` (stereo unspecified) was tested, and the inhibition was 54.7% (active).
`Cc1coc2c(O)cc3c(c12)OC1(N2CCCCC2)C(=O)NCCCC31` (stereo unspecified) was tested, and the inhibition was 62.4% (active).
With `Cc1ccc(NC(=O)c2cc(-c3ccc(C)o3)nc3ccccc23)nc1` the inhibition was 52.1% (active).
